# In ChEMBL document CHEMBL1961873, “Compounds: GSK PKIS; Assays: Nanosyn kinase panel” (2012):
# How the values were obtained:
# [1] = target: T1, Inhibitor of nuclear factor kappa-B kinase subunit epsilon (Homo sapiens) (UniProt Q14164); conditions: at 1 µM;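 further: reported values are averaged percent inhibition figures against human IKKε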
# T1 sequence (whole entry): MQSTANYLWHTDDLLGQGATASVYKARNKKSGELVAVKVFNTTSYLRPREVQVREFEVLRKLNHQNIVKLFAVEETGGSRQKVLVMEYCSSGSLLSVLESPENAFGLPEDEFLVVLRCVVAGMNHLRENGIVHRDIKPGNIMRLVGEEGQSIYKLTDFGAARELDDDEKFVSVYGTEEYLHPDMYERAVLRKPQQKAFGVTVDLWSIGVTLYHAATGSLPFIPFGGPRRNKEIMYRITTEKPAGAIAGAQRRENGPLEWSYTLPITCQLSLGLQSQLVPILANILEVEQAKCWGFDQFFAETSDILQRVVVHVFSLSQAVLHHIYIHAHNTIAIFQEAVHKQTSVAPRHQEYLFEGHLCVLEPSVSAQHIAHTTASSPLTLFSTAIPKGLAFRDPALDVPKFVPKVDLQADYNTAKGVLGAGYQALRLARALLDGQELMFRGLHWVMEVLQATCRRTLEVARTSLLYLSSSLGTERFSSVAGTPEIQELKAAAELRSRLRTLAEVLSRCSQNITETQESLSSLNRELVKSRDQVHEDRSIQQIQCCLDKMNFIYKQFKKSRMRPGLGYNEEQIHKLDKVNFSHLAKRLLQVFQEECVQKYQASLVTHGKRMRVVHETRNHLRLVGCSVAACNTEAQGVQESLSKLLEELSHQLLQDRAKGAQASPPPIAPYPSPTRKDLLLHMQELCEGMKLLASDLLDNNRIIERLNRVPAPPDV
# [2] = target: T2, Serine/threonine-protein kinase Nek1 (Homo sapiens) (UniProt Q96PY6); conditions: at 0.1 µM
# T2 sequence (whole entry): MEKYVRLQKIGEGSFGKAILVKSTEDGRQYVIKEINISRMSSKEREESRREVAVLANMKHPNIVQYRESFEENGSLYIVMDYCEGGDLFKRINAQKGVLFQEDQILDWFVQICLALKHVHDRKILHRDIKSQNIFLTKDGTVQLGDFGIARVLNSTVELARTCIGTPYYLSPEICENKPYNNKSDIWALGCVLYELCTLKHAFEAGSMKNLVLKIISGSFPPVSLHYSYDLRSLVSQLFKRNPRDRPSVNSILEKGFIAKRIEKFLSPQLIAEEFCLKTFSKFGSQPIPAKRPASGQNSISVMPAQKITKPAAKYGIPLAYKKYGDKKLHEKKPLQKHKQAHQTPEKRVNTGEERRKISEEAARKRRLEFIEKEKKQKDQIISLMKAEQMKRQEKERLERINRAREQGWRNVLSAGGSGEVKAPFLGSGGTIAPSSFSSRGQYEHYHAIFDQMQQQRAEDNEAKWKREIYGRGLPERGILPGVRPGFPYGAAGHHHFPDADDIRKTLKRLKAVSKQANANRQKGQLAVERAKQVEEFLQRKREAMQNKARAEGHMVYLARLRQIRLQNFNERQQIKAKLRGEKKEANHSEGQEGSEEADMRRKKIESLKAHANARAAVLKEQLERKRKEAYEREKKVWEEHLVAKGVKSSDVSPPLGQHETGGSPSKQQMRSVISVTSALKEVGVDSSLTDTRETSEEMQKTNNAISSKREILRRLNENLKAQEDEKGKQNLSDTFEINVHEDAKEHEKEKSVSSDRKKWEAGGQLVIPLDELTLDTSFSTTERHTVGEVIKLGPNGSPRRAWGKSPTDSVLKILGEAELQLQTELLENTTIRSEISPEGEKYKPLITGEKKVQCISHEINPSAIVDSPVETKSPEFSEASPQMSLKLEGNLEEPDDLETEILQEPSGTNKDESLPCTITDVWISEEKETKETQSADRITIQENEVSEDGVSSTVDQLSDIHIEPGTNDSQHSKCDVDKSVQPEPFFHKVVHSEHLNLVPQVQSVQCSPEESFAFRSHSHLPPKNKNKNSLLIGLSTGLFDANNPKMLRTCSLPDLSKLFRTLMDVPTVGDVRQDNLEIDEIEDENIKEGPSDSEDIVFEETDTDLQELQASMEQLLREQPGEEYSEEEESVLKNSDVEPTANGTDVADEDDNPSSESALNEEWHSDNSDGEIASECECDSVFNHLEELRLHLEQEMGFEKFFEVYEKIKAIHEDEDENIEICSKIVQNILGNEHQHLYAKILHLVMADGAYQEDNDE
# [3] = target: T2, Serine/threonine-protein kinase Nek1 (Homo sapiens); conditions: at 1 µM
# [4] = target: T3, Serine/threonine-protein kinase Nek2 (Homo sapiens) (UniProt P51955); conditions: at 0.1 µM
# T3 sequence (whole entry): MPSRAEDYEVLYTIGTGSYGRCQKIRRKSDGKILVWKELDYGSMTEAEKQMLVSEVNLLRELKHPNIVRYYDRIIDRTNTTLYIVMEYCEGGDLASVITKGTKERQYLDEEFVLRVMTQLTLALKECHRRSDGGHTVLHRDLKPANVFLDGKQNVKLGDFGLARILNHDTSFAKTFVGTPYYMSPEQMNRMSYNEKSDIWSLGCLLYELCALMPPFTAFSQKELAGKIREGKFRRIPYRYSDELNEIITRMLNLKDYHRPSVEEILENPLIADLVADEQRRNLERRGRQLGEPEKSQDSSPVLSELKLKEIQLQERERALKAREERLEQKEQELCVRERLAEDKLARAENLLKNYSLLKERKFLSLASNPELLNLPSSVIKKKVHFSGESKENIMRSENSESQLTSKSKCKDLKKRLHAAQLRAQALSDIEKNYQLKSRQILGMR
# [5] = target: T3, Serine/threonine-protein kinase Nek2 (Homo sapiens); conditions: at 1 µM
# [6] = target: Serine/threonine-protein kinase Nek6 (Homo sapiens) (UniProt Q9HC98); conditions: at 0.1 µM
# [7] = target: Serine/threonine-protein kinase Nek6 (Homo sapiens) (UniProt Q9HC98); conditions: at 1 µM
# [8] = target: Serine/threonine-protein kinase Nek7 (Homo sapiens) (UniProt Q8TDX7); conditions: at 0.1 µM
# [9] = target: Serine/threonine-protein kinase Nek7 (Homo sapiens) (UniProt Q8TDX7); conditions: at 1 µM
# [10] = target: T4, Serine/threonine-protein kinase Nek9 (Homo sapiens) (UniProt Q8TD19); conditions: at 0.1 µM
# T4 sequence (whole entry): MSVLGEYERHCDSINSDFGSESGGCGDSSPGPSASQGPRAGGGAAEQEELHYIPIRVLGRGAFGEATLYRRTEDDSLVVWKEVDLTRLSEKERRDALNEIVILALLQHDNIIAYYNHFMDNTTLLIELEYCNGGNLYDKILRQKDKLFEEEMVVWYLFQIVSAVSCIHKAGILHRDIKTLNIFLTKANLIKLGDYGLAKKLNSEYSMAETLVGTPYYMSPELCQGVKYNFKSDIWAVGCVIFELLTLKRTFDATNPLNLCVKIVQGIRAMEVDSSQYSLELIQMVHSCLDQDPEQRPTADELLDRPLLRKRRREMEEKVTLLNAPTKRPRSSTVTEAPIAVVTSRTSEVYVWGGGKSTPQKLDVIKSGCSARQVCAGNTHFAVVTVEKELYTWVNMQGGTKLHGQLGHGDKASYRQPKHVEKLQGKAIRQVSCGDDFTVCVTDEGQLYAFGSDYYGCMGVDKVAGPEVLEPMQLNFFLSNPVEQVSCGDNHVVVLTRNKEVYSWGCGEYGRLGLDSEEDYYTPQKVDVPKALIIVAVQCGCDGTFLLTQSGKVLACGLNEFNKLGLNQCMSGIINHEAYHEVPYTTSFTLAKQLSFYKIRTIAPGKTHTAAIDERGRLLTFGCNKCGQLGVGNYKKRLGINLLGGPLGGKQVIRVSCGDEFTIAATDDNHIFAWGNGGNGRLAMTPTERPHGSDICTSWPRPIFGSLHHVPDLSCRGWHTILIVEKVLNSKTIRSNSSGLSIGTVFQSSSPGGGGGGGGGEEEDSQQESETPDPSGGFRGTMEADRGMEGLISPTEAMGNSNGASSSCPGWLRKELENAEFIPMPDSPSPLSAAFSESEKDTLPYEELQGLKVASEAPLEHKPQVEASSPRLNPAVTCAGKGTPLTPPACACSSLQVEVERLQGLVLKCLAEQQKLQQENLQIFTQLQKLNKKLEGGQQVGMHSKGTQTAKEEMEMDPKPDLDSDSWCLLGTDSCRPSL
# [11] = target: T4, Serine/threonine-protein kinase Nek9 (Homo sapiens); conditions: at 1 µM
# [12] = target: Serine/threonine-protein kinase PLK1 (Homo sapiens) (UniProt P53350); conditions: at 0.1 µM
# [13] = target: Serine/threonine-protein kinase PLK1 (Homo sapiens) (UniProt P53350); conditions: at 1 µM
# [14] = target: T5, Dual specificity protein kinase TTK (Homo sapiens) (UniProt P33981); conditions: at 0.1 µM
# T5 sequence (whole entry): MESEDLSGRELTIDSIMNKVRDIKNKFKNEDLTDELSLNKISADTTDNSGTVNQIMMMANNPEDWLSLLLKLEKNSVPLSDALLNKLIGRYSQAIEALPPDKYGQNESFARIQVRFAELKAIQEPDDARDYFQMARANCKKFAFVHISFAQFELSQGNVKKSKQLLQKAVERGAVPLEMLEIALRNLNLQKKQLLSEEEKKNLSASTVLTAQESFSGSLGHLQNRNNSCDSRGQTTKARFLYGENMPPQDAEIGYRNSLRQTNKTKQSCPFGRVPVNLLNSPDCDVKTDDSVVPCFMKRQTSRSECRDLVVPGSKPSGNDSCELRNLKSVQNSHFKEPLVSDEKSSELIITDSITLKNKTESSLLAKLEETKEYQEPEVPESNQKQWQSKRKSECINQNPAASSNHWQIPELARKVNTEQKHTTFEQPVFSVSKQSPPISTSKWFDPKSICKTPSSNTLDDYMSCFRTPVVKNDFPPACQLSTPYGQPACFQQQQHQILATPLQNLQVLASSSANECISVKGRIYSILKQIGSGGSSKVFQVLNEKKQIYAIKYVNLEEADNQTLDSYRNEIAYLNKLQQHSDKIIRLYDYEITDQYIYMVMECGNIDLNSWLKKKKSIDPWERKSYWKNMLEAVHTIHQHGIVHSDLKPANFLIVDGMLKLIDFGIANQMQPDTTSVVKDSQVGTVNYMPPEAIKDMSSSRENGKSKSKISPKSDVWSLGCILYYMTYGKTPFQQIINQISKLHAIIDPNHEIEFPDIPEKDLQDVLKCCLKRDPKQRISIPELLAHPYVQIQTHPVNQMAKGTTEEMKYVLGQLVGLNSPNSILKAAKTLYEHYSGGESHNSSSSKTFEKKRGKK
# [15] = test system: T6, Receptor-type tyrosine-protein kinase FLT3 (Homo sapiens), P36888 [D835Y]; conditions: at 1 µM
# T6 sequence (whole entry): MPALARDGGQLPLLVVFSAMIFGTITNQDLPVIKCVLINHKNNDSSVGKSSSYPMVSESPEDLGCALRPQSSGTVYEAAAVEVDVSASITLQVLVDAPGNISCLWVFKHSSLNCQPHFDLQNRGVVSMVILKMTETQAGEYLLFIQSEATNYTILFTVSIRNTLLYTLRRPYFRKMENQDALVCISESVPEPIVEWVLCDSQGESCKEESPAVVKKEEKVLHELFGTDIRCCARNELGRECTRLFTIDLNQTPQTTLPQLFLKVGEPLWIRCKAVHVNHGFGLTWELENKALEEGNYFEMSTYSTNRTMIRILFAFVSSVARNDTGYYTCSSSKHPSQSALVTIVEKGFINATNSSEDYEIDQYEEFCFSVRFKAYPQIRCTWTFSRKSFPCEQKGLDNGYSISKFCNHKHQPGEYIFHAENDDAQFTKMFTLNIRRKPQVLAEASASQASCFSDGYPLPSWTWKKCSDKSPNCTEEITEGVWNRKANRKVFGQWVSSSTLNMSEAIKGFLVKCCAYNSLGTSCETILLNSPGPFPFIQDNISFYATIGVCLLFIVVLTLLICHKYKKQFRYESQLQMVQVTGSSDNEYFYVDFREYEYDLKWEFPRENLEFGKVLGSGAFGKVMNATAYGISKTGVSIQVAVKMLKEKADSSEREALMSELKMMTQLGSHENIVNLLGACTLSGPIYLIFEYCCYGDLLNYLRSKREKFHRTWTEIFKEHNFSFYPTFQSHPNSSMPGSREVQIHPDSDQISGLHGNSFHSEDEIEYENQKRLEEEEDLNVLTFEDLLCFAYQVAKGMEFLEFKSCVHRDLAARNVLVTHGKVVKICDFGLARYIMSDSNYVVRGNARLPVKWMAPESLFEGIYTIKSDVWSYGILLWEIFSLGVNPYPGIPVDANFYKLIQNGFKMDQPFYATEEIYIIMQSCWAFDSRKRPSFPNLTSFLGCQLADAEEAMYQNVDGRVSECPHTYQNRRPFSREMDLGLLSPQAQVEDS
# [16] = target: Vascular endothelial growth factor receptor 3 (Homo sapiens) (UniProt P35916); conditions: at 0.1 µM
# [17] = target: Vascular endothelial growth factor receptor 3 (Homo sapiens) (UniProt P35916); conditions: at 1 µM
# [18] = target: Macrophage colony-stimulating factor 1 receptor (Homo sapiens) (UniProt P07333); conditions: at 0.1 µM
# [19] = target: Macrophage colony-stimulating factor 1 receptor (Homo sapiens) (UniProt P07333); conditions: at 1 µM
# [20] = target: Tyrosine-protein kinase Fyn (Homo sapiens) (UniProt P06241); conditions: at 0.1 µM
# Chain of Tyrosine-protein kinase Fyn (Homo sapiens) (P06241 2-537 limits assumed): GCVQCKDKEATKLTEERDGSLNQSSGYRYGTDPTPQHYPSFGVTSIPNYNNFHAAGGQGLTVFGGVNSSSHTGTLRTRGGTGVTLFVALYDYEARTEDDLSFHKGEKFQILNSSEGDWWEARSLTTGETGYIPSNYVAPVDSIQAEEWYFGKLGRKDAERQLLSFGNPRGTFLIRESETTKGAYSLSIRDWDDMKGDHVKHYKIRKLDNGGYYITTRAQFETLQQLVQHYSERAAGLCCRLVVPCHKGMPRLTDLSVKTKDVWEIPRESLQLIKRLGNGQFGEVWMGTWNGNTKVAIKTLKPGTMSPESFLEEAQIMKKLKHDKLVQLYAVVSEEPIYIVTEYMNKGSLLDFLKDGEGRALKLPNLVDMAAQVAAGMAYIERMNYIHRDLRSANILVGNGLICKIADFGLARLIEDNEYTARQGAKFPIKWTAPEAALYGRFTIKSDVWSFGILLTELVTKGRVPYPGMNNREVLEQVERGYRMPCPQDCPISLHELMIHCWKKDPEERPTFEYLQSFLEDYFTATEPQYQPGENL
# Chain of Macrophage colony-stimulating factor 1 receptor (Homo sapiens) (P07333 whole entry): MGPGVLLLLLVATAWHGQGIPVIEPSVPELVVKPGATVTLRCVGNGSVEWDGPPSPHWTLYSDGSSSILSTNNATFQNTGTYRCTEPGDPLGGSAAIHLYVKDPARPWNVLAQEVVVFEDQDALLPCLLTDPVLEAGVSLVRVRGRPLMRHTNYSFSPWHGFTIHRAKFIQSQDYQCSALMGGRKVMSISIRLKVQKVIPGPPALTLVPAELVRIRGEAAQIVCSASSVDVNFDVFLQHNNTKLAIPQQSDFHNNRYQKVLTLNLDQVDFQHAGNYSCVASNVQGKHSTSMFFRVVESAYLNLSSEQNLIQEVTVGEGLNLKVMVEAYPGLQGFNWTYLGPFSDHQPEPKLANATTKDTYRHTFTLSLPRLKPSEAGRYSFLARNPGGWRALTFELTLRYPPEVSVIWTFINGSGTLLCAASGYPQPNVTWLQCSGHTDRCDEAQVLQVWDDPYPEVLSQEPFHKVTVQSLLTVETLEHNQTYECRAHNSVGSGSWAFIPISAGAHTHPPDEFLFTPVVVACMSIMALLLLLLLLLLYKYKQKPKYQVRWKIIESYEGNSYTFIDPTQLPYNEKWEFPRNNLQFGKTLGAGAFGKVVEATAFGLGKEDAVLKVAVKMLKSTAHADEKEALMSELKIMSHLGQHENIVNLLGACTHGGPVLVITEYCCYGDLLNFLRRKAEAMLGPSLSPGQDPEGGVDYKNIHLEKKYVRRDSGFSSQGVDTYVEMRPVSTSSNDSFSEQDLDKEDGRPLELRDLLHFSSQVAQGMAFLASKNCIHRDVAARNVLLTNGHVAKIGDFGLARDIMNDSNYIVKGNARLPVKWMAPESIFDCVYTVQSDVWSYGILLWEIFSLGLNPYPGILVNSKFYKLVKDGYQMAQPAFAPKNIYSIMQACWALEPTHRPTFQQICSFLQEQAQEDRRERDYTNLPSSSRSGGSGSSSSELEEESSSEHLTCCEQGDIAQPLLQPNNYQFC
# Chain of Serine/threonine-protein kinase Nek6 (Homo sapiens) (Q9HC98 whole entry): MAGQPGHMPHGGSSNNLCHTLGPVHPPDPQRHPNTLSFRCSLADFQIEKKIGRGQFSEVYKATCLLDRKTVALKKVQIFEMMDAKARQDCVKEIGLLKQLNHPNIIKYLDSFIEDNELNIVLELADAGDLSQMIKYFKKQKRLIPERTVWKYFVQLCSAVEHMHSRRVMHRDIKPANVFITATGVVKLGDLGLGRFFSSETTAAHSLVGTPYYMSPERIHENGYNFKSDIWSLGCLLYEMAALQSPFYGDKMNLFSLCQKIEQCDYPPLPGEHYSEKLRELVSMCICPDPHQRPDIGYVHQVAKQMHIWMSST
# Chain of Serine/threonine-protein kinase Nek7 (Homo sapiens) (Q8TDX7 whole entry, looked up): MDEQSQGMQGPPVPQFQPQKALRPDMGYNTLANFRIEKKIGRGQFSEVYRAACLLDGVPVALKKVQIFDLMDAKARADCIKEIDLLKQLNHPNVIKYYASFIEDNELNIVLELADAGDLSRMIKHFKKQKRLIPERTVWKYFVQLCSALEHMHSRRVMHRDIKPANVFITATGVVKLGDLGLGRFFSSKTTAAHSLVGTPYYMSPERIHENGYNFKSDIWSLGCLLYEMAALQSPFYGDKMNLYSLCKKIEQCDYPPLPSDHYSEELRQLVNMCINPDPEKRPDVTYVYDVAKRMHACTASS
# Chain of Serine/threonine-protein kinase PLK1 (Homo sapiens) (P53350 whole entry): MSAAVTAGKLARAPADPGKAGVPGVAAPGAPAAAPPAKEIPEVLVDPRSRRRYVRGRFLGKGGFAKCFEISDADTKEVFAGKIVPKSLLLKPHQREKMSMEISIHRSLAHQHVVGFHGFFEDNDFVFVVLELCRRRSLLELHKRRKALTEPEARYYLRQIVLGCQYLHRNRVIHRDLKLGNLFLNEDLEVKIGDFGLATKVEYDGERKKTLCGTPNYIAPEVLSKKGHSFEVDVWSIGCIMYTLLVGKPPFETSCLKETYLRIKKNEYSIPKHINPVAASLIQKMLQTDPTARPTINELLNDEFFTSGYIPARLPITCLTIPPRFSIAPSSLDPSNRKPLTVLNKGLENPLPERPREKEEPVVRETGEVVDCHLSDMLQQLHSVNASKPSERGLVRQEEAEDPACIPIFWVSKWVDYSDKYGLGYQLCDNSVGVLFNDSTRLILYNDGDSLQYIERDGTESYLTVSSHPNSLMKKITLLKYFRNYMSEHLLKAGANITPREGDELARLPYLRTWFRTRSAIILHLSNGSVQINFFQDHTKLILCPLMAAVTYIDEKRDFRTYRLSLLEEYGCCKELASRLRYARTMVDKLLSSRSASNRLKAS
# Chain of Vascular endothelial growth factor receptor 3 (Homo sapiens) (P35916 whole entry): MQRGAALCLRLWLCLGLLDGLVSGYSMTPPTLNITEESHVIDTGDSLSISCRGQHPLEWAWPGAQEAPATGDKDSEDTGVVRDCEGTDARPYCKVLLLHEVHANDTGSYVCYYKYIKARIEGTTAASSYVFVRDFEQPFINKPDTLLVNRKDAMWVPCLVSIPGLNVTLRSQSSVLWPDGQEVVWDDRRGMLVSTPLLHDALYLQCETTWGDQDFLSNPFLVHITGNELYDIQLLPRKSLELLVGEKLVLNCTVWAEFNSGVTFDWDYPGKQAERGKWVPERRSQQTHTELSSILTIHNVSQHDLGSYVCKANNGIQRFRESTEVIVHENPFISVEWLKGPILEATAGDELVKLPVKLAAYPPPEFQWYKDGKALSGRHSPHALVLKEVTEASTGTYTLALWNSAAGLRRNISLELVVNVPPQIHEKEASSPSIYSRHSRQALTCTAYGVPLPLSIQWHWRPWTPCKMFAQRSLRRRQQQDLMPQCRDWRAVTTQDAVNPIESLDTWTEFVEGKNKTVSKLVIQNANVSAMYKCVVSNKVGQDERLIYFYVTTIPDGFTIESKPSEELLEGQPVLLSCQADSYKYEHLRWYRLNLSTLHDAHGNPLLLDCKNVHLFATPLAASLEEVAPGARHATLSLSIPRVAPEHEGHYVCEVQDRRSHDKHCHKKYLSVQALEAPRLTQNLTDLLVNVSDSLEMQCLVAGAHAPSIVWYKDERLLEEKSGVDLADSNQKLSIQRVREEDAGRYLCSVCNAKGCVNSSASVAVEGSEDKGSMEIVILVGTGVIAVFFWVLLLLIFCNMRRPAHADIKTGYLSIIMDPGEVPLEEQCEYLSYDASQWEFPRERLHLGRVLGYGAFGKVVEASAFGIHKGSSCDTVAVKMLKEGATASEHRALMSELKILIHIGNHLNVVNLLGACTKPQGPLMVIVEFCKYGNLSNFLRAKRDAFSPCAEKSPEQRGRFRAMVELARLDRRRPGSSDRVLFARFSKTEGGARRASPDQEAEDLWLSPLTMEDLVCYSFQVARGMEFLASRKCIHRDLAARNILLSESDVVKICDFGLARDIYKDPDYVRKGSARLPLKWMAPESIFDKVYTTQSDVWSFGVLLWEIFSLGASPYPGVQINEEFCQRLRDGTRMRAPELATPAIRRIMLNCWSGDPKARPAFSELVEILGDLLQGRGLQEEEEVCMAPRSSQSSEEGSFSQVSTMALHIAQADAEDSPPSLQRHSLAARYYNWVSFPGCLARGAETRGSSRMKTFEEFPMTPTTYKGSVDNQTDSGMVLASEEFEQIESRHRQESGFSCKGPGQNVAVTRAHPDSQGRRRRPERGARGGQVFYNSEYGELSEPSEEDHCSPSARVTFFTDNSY
Structure (SMILES),inhibition [1],inhibition [2],inhibition [3],inhibition [4],inhibition [5],inhibition [6],inhibition [7],inhibition [8],inhibition [9],inhibition [10],inhibition [11],inhibition [12],inhibition [13],inhibition [14],inhibition [15],inhibition [16],inhibition [17],inhibition [18],inhibition [19],inhibition [20]
Cc1cc(O)cc(C)c1/C=C/c1cncc(C(=O)OC(C)(C)C)c1,91.7%,2.47%,4.15%,3.29%,2.53%,1.87%,2.59%,-2.32%,3.53%,8.55%,2.6%,0.53%,2.82%,6.3%,2.14%,1.44%,1.34%,7.66%,38.6%,8.16%
Fc1cccc(COc2ccc(Nc3ncncc3C#Cc3ccccc3)cc2Cl)c1,8.55%,3.31%,4.09%,5.61%,4.52%,1.91%,3.93%,2.36%,2.64%,10.8%,8.71%,3.37%,3.17%,7.47%,-0.95%,4.04%,0.69%,3.32%,4.86%,1.15%
CCn1c(-c2nonc2N)nc2cncc(C(=O)NCCNC)c21,17.6%,2.71%,5.36%,6.66%,6.84%,-0.45%,0.9%,3.5%,4.72%,7.8%,11.9%,6.23%,5.87%,9.43%,3.12%,1.03%,3.05%,-0.11%,3.41%,2.35%
